The record followed here is PubChem BioAssay AID624351 (Southern Research Specialized Biocontainment Screening …, 2012).

Usually IC50 stands for the concentration at which inhibition is half-maximal.

About 1,400 (58%) of roughly 2,400 compounds were called active.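 The calls were made as follows: active = inhibition of 30% or more at any tested dose; inconclusive = primary hits over the limit that were never retested; inactive = the rest.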 The set was probably picked from earlier hits. This is one part of the list.

The experiment can be described thus: ADP Hunter readout inhibition without MgcRacGAP – biochemical, coupled enzyme counter-screen, artefact control for MgcRacGAP inhibitor project, dose response (AID 624351).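 Also: signal is the ADP detection kit reading of free GDP without any GAP enzyme.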 To be noted: fluorescence, no MgcRacGAP; series mostly up to 80 µM.
In the case of `CC1Cc2ccccc2N1C(=O)CNCCCN(C)C` (configuration not stated), the IC50 result is “inactive”.
For the compound `CC1=NN(c2ccc(C(=O)O)cc2)C(=O)/C1=C\c1ccc(OC(=O)c2cccs2)cc1`, the IC50 result was “inactive”.
As for `Cc1cc(C(=O)NNC(=O)/C=C/c2ccco2)c(C)o1`, the IC50 entry was “inactive”.
Consider `CC(C)C1N=C2c3ccccc3N=C(SCC(=O)c3ccc(O)c(O)c3)N2C1=O` (configuration not stated), for which the IC50 is 34.7 µM (active).
`COc1ccc(N2CCN(C(=O)CCCn3c(=O)c4cccn4c4cccnc43)CC2)cc1`: the IC50 result was “inactive”.
For the compound `Cc1nc(Cl)cc(N/N=C/c2ccc(O)cc2O)n1`, the 50% inhibitory concentration (IC50) was 17.3 µM (active).
Turning to `Cc1cc2nc(/N=C(\N)NC(=O)N3c4ccccc4Sc4ccccc43)nc(C)c2cc1C`, the IC50 result was “inactive”.
As to `Brc1ccc(OCCCN2CCOCC2)cc1`, the IC50 entry is “inactive”.
`Cc1cc(-c2n[nH]c(=S)n2/N=C/c2ccc(Br)s2)n[nH]1`: the IC50 is 80.5 µM (active).
Turning to `Cc1ccc(-c2cc(C(=O)N3CCN(c4ccc(O)cc4)CC3)c3ccccc3n2)cc1`, the IC50 is 83.4 µM (active).
On to `COc1ccc(CN2CCN(CCCCOc3ccc(Cl)cc3)CC2)c(OC)c1OC`, for which the IC50 result was “inactive”.
Consider `C[C@@H]1O[C@@H](OC[C@H]2O[C@@H](Oc3cc(O)c4c(=O)cc(-c5ccc(O)c(O)c5)oc4c3)[C@H](O)[C@@H](O)[C@@H]2O)[C@H](O)[C@H](O)[C@H]1O`, for which the concentration for half-maximal inhibition (IC50) is 46 µM (active).
For `C=CCSC1=N/C(=C\C=C\c2ccco2)C(=O)S1`, the IC50 result was “inactive”.
The same measure for `CCOc1cc(/C=C(\C#N)c2[nH]nc(N)c2C#N)ccc1O`: 45.7 µM (active).
The same measure for `O=c1[nH]c2ccccc2nc1/C=C/c1ccc(O)cc1`: 36.9 µM (active); for `O=C(CN1CCN(c2ccc(O)cc2)CC1)NCC(=O)Nc1ccc(F)c(F)c1F`: 61.8 µM (active); for `COc1cc(/C=N/Nc2nc(C)cc(=O)[nH]2)ccc1O`: 24.9 µM (active).
To `CCN(CC)Cc1cc(Nc2c3ccccc3nc3c4ccccc4n(C)c23)cc(CN(CC)CC)c1O` belongs 20.9 µM (active); to `Cc1cc(=O)[nH]c(N/N=C/c2ccc(O)c(O)c2)n1`, 20.9 µM (active).
Turning to `Cc1cc(C)c2c(c1)NC(C(=O)O)C1CC=CC21` (configuration not stated), the IC50 result was “inactive”.
Turning to `CCOc1cc(/C=N/NC(=O)C(OC)c2ccccc2)ccc1O` (configuration not stated), the IC50 is 58.2 µM (active).
For the compound `CN(C)c1ccc(/C=N/O)cc1`, the IC50 was 23.9 µM (active).
Take `COc1ccc(-c2ncc3ccccn23)cc1OC`: the IC50 entry was “inactive”.
Take `Cc1ccc(S(=O)(=O)Oc2ccc(/C=C3\C(=N)N4N=C(S(C)(=O)=O)SC4=NC3=O)cc2)cc1`: the IC50 entry is “inactive”.
Regarding `COc1ccc2c(/C=N/Nc3ccc(C(=O)O)cc3)c[nH]c2c1`, the half-inhibitory concentration (IC50) was 58.5 µM (active).
The same measure for `Cc1ccc(OCCCN2CCCC2)c(C)c1`: “inactive”.
`Nc1nn2c(-c3ccccc3)cc(=O)[nH]c2c1N=Nc1ccc(O)cc1`: the IC50 is 70.9 µM (active).
For the compound `N#C/C(=C/c1ccc(O)c(O)c1)C(=O)NCc1ccc(Cl)cc1`, the 50% inhibitory concentration (IC50) is 36.5 µM (active).
The same measure for `O=c1/c(=C/c2ccc(O)cc2)sc2n1CCCN=2`: 21.7 µM (active); for `Cc1c(C(=O)N/N=C/c2ccc(O)cc2)sc(=S)n1C`: “inactive”; for `COc1cc(/C=N/Nc2ccc(C(F)(F)F)cn2)ccc1O`: 52.5 µM (active).
In the case of `CCOc1cc(/C=N/NC(=O)CCn2nc(C)cc2C)ccc1O`, the half-maximal inhibitory concentration (IC50) is 58.5 µM (active).
For `CCOC(=O)c1[nH]c2ccc(F)cc2c1NC(=O)c1ccccc1C(=O)O`, the IC50 entry is “inactive”.
The same measure for `Brc1ccccc1OCCCCCN1CCOCC1`: “inactive”.
Consider `CN(C)c1ccc(NC(=O)CN2C(=O)c3ccccc3C2=O)cc1`, for which the IC50 was 83.9 µM (active).
As for `O=C(Nc1ccccc1Cl)Oc1ccc(-c2ccccc2)cc1`, the half-maximal inhibitory concentration (IC50) is 14.1 µM (active).
On to `COc1cc2[nH]c(=S)nc(Nc3ccc(NC(C)=O)cc3)c2cc1OC`, for which the IC50 entry was “inactive”.
Turning to `Cc1ccc2c(c1)cc(C(=O)NCc1ccccc1)n2C`, the IC50 entry was “inactive”.
Consider `O=S(=O)(c1ccc(Cl)c(NC(=S)N/N=C/c2ccc(O)cc2)c1)N1CCOCC1`, for which the half-inhibitory concentration (IC50) is 48.7 µM (active).
The same measure for `CN=c1scc(-c2ccc(F)cc2)n1/N=C/c1ccc(O)c(O)c1`: 38.6 µM (active); for `COc1cc(/C=N/NS(=O)(=O)c2ccc(C)c([N+](=O)[O-])c2)ccc1O`: 37.1 µM (active).
Regarding `Oc1ccc(C=NNc2ccccn2)c(O)c1`, the 50% inhibitory concentration (IC50) is 20.8 µM (active).
For `COc1ccccc1CN1CCN(C(=O)c2ccncc2)CC1`, the IC50 entry was “inactive”.
The same measure for `CC1NC(C)c2c(ccc3ccccc23)O1` (configuration not stated): “inactive”; for `O=C(N/N=C/c1ccc(O)cc1)c1csc2c1CCCC2`: 40.6 µM (active).
`CCN1CCCC1CNCC(=O)Nc1ccc(OC(F)(F)F)cc1` (configuration not stated): the IC50 entry is “inactive”.
Turning to `COc1cc(/C=C(\C#N)C(=O)c2c[nH]c3ccccc23)cc(OC)c1O`, the IC50 was 51.3 µM (active).
Regarding `N#C/C(=C\c1cccnc1)C(=O)Nc1cccc2ccccc12`, the IC50 entry was “inactive”.
Take `COc1ccc(C2CC(c3ccc4ccccc4c3)=NN2C(=O)CNC2CCCCC2)cc1` (configuration not stated): the IC50 entry was “inactive”.
On to `O=C(N/N=C/c1ccc(O)c(O)c1)c1ccc(-n2cnnn2)cc1`, for which the half-inhibitory concentration (IC50) is 18.7 µM (active).
For the compound `Cc1ccc(NCc2ccco2)cc1C`, the IC50 result was “inactive”.
To `COc1ccc(C2NC(c3ccc(OC)cc3OC)C(C)C(=O)C2C)c(OC)c1` (configuration not stated) belongs “inactive”; to `COc1ccc(N2CCN(CC(O)COC(c3ccc(F)cc3)c3ccc(F)cc3)CC2)cc1` (configuration not stated), “inactive”.
Consider `COc1ccc(NCc2cc3ccccc3[nH]c2=O)cc1`, for which the half-inhibitory concentration (IC50) was 77.4 µM (active).
To `Cc1ccc(/C=N/Nc2ccc(C(=O)O)cc2)s1` belongs 79.7 µM (active).
For `C/C(CCc1ccccc1)=N\NC(=O)C1C2CCCCC21` (configuration not stated), the IC50 result is “inactive”.
To `CCOc1cc(-c2cc(-c3ccccc3)nc(N)c2C#N)ccc1O` belongs “inactive”; to `CN(C)CCC(=O)N1C/C(=C/c2ccccc2)C(=O)/C(=C\c2ccccc2)C1`, “inactive”.
Turning to `O=C(N/N=C/c1ccc(F)cc1)c1cc(-c2ccco2)nc2ccccc12`, the IC50 result is “inactive”.
As to `COc1ccc(OC(=O)C2CC(=O)N(c3ccc(C)cc3)C2)cc1` (configuration not stated), the IC50 result was “inactive”.
As for `Oc1ccc(-c2csc(NCc3ccco3)n2)cc1`, the IC50 is 24 µM (active).
As for `CC(C)=NNc1cc([N+](=O)[O-])cc2c1C(=O)N(C)S2=O` (configuration not stated), the IC50 result was “inactive”.
Regarding `CCOc1cc(/C=C2\C(=O)ON=C2c2ccccc2)cc(Br)c1O`, the IC50 result is “inactive”.
In the case of `O=S(=O)(c1ccc2ccccc2c1)N1CCN(C2CCN(Cc3ccccc3)CC2)CC1`, the IC50 result is “inactive”.
In the case of `CCN1CCN(CCOc2cccc(Cl)c2Cl)CC1`, the IC50 result is “inactive”.
Regarding `Nc1ccc2nc(-c3ccccc3)[nH]c2c1`, the IC50 was 31.9 µM (active).
On to `O=c1nc2s/c(=C\c3ccc(-c4ccccc4[N+](=O)[O-])o3)c(=O)n2nc1-c1ccccc1`, for which the IC50 result is “inactive”.
Take `O=C1NC(=S)NC1=Cc1ccc(O)cc1`: the half-maximal inhibitory concentration (IC50) is 10.2 µM (active).
Consider `N#CC1=C(S)N(c2ccc(F)cc2)C(c2ccco2)NC1=O` (configuration not stated), for which the IC50 entry was “inactive”.
Take `N#Cc1ccccc1OCCCN1CCC(Cc2ccccc2)CC1`: the IC50 entry was “inactive”.
For `CC(OC(=O)CCN=C1NS(=O)(=O)c2ccccc21)C(=O)Nc1ccc(N(C)C)cc1` (configuration not stated), the IC50 is 50.9 µM (active).
On to `COc1ccc(/C=N/Nc2ccccn2)cc1O`, for which the IC50 is 81.8 µM (active).
With `O=C(Nc1ccc(O)cc1)c1ccc(C(=O)c2ccccc2)o1`, the IC50 is 26.1 µM (active).
Take `CC1CN(CCOCCOc2ccccc2-c2ccccc2)CC(C)O1` (configuration not stated): the IC50 result was “inactive”.
The same measure for `COc1ccccc1C1Nc2cccc3cccc(c23)N1`: 51.6 µM (active); for `CC(=O)Nc1ccc2sn(-c3ccccc3)c(=O)c2c1`: “inactive”.
Regarding `COc1cc(-c2nc3cnccn3c2Nc2c(C)cccc2C)ccc1O`, the IC50 was 52.8 µM (active).
The same measure for `CC1(C)CC(=O)C(C(C2=C(O)CC(C)(C)CC2=O)c2ccc(Br)s2)C(=O)C1` (configuration not stated): “inactive”; for `Oc1ccc(/C=N\Nc2cc(N3CCOCC3)nc(N3CCOCC3)n2)c(O)c1`: 76.4 µM (active).
With `COc1ccc(-c2cc3ccccc3n2CC(O)CN2CCCCC2)cc1` (configuration not stated), the IC50 entry was “inactive”.
The same measure for `COc1cc(/C=N/NC(=O)c2cccc(N3CCCC3=O)c2)ccc1O`: 34.1 µM (active); for `Nc1cc(Cc2ccccc2)ccc1O`: 24.1 µM (active); for `CN(C)C(=S)N=c1ssc(=S)n1Cc1cccnc1`: “inactive”.
The same measure for `CC1(C)CC(=O)C2=C(C1)Nc1ccccc1S2`: 23.1 µM (active).
For the compound `CCN(CC)CC(C)(C)C(=O)/C=C/c1ccc(/C=C/C(=O)C(C)(C)CN(CC)CC)cc1`, the IC50 result was “inactive”.
Turning to `CCOC(=O)C1=C(O)/C(=C\c2ccc(O)c(OCC)c2)N=C1C`, the concentration for half-maximal inhibition (IC50) was 52.3 µM (active).
To `CCn1c(SC(C)C)nnc1-c1cc(-c2ccccc2)sc1N` belongs 26.7 µM (active); to `COC1=C(Nc2ccc(O)cc2)C(=O)c2ccccc2C1=O`, 30.7 µM (active).
Regarding `COc1cc(/C=C/C(=O)OCC(=O)Nc2ccc3c(c2)OCCO3)ccc1O`, the IC50 was 29.2 µM (active).
As for `CCOC(=O)c1[nH]c2cc(OC)c(OC)cc2c1N`, the concentration for half-maximal inhibition (IC50) is 31.3 µM (active).
With `O=C(NCc1ccco1)c1sc(=S)n2c1[nH]c(=O)c1ccccc12`, the IC50 entry was “inactive”.
On to `COc1ccc(/C=N/N2CCN(C)CC2)cc1O`, for which the half-maximal inhibitory concentration (IC50) was 42.6 µM (active).
With `CSc1ccc(/C=N/Nc2cccc(C(=O)O)c2)cc1`, the IC50 result was “inactive”.
To `CCOc1cc(/C=C2\N=C3CCCCCN3C2=O)ccc1O` belongs 55.8 µM (active); to `Cc1ccsc1/C=N/Nc1cccc(C(=O)O)c1`, 72.9 µM (active).
On to `Nc1ccc(N2CCN(c3ccc(Cl)c(Cl)c3)CC2)cc1`, for which the IC50 is 20.5 µM (active).
Consider `COc1cc2cc(NC(C)=O)cc(NCc3ccccc3)c2cc1OC`, for which the IC50 is 61 µM (active).
As for `CC1=NN(c2ccccc2)C(=O)/C1=C/C=C/C=C/N(C)C`, the IC50 is 68.9 µM (active).
Turning to `O=C(/C=C/c1ccc(O)c(O)c1)OC(Cc1ccc(O)c(O)c1)C(=O)O` (configuration not stated), the IC50 is 44.1 µM (active).
For `COc1cc(/C=N/NC(=O)c2cc[n+]([O-])cc2)ccc1O`, the IC50 was 35.7 µM (active).
The same measure for `COc1ccc2nc3cc(Cl)ccc3c(Nc3ccc(O)c(CN4CCN(C)CC4)c3)c2c1`: 82 µM (active); for `Cn1cccc1/C=C1\SC(=Nc2ccc(O)cc2)NC1=O`: 62.7 µM (active); for `O=C(c1ccco1)N1CCN(Cc2cccc([N+](=O)[O-])c2)CC1`: “inactive”.
Turning to `COCCn1c(=S)[nH]c2sc3c(c2c1=O)CCCC3`, the IC50 was 34.3 µM (active).
With `Nc1ccc2c(c1)Cc1cc(N)c(Cl)cc1-2`, the 50% inhibitory concentration (IC50) was 8.61 µM (active).
For the compound `O=[N+]([O-])/C=C/c1ccc2c(ccn2Cc2ccccc2)c1`, the IC50 entry is “inactive”.
Consider `O=C(CN1CCN(c2ncccn2)CC1)N1CCCC1`, for which the IC50 result was “inactive”.
